High-throughput results: PubChem BioAssay, National Center for Advancing Translational Sciences (NCATS)
DT40 TDP1 CPT – qHTS for Inhibitors of human tyrosyl-DNA phosphodiesterase 1 (TDP1): qHTS in cells in presence of CPT | chicken DT40 Tdp1-/-;hTDP1 cells + 20 nM CPT, ATP luminescence, 48 h | Potency, µM (top dose mostly 46.2 µM), inactives show at the top dose activity change, negative = growth inhibition, actives largely listed as inhibitors | actives 12% (n = 420,000) | AID 686979, 2013; further: potency means the concentration at half of the fitted maximal effect; nearly all actives have a fitted effect of over 55% in size
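Chicken DT40 Tdp1-/- cells stably complemented with human TDP1 were seeded at 400 cells/well in medium containing 20 nM camptothecin, exposed to pin-transferred compounds, and grown at 37 °C for at least 48 hr. Viability was read as ATP luminescence.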
DT40 TDP1 no CPT – qHTS for Inhibitors of human tyrosyl-DNA phosphodiesterase 1 (TDP1): qHTS in cells in absence of CPT; DT40 Tdp1-/- hTDP1 cells, no CPT, ATP luminescence, 48 h; Potency, µM (top dose mostly 46.2 µM), for inactives: at the top dose activity change, negative = growth inhibition, most hits filed as inhibitors; actives 15% (n = 420,000); AID 686978, 2013; further: potency means the concentration at half of the fitted maximal effect; nearly all actives have a fitted effect of over 55% in size
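No-CPT arm: Tdp1-/-;hTDP1 DT40 cells (400/well) plus compounds, incubated ≥48 hr at 37 °C. Readout CellTiter-Glo luminescence.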
Giardia kill – Small Molecules that selectively kill Giardia lamblia: qHTS | Giardia lamblia trophozoite viability | AID 540267, 2011 | actives 0.15% (n = 340,000) | activity change, % at 7.66 µM, hits read low; in the data active means activity change below about -80%; inconclusive means between about -30% and that limit;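 further: parasites exposed to compound for two days anaerobically before the ATP read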
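Compounds were tested on trophozoites seeded at 100 cells/well and held 48 hrs at 37 deg C anaerobically. An ATP-based luminescent kit measured the remaining live cells.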
TDP1 block – qHTS Assay for Inhibitors of Tyrosyl-DNA Phosphodiesterase (TDP1). Tyrosyl-DNA phosphodiesterase 1 (Homo sapiens), Q9NUW8. recombinant TDP1, AlphaScreen DNA substrate cleavage. Potency, µM (highest dose often 130 µM), inactives show top-dose activity change, negative = inhibition, usual class: inhibitors. actives 0.28% (n = 350,000). AID 485290, 2010; further: potency means the concentration at half of the fitted maximal effect; nearly all actives have a fitted effect of over 40% in size
Target sequence (Q9NUW8 whole entry, looked up): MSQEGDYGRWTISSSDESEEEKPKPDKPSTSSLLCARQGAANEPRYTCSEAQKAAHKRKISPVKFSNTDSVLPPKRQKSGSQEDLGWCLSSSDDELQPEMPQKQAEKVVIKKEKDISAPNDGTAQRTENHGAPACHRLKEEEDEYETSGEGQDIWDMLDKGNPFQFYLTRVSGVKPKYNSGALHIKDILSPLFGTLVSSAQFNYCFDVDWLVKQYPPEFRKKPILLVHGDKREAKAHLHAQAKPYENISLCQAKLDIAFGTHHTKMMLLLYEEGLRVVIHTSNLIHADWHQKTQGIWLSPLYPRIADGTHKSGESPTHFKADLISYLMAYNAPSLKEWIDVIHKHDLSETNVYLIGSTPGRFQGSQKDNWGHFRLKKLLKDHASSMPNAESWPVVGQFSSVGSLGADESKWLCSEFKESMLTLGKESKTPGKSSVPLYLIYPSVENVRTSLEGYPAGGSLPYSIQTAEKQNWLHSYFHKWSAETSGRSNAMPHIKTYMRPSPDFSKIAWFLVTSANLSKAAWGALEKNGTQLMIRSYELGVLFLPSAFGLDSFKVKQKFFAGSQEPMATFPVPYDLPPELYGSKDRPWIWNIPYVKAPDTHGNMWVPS
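Here, a 5' biotin and 3' phosphotyrosine-FITC DNA oligonucleotide reports Tdp1 activity: intact substrate bridges AlphaScreen beads, while cleavage leaves a 3' phosphate and drops signal. All incubations at room temperature.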
ELG1 repair inh – qHTS screen for small molecules that inhibit ELG1-dependent DNA repair in human embryonic kidney (HEK293T) cells expressing luciferase-tagged ELG1; actives 2.3% (n = 330,000); AID 504467, 2011; Potency, µM (doses to about 46.1 µM), without a hit: at the top dose activity change, negative = inhibition, hits mostly inhibitors; HEK293T ELG1-luciferase reporter, luminescence, 16 h; DNA damage induced by 5-fluorouridine; further: potency means the concentration at half of the fitted maximal effect; nearly all actives have a fitted effect of over 55% in size
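Step one: seed 2,000 cells per well. Step two: pin-transfer compound or DMSO alongside 5-fluorouridine. Step three: incubate 16 hr, 37 °C, 5% CO2. Step four: add ONE-Glo, wait 30 min, read luminescence.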
IL1B secr inh – qHTS for Inhibitors of Inflammasome Signaling: IL-1-beta AlphaLISA Primary Screen. THP-1 LPS/ATP IL-1B secretion, AlphaLISA, 16 h; stronger effect = lower value. activity change, % at 57.5 µM. actives 4.7% (n = 360,000); in the data active means activity change below about -50%; inconclusive means mostly about -30% to -49%
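Secreted IL-1B measured by AlphaLISA bead assay after 16 h compound exposure of THP-1 cells; compounds (final up to 57.5 uM) added 1 h before LPS (250 ng/mL) and ATP (1.25 mM) stimulation; lower signal means less secretion.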
Numbers without * were called inactive; ? = inconclusive; / = no result shown; [ ] = remark or other dose. Sampled rows, rich in hits. Any-hit rate of the full collection: about 19%. Unless noted, the call rests on the fitted dose curve; in most records, active means well fitted curve in the direction sought with a large enough effect; inconclusive means small, poorly fitted or top-dose-only effect, or another doubt; inactive means no such curve, though single readings can be large; an effect the other way counts as inactive or inconclusive. On the % scale 0 is the no-effect control and ±100 the full control effect.

SMILES | DT40 TDP1 CPT | DT40 TDP1 no CPT | Giardia kill | TDP1 block | ELG1 repair inh | IL1B secr inh
Cc1ccccc1CNC(=O)CCS(=O)(=O)c1cc2c3c(c1)CCN3C(=O)CC2 | -1% | -7% | / | / | / | /
CCOC(=O)C1CCN(c2nc(C)cc(C)c2C#N)CC1 | -21% | -17% | 2 | 3% | 6% | -7
CCCOc1cccn2c(N(C)C(=O)c3ccccc3F)c(CC)nc12 | ? | ? | / | / | / | 47
CCN(CC)CCn1c2c(c(SCC(=O)Nc3ccc(F)c(F)c3)nc1=O)CCC2 | -6% | 7% | 2 | -2% | -4% | -66*
Cc1cc(C)nc(NC(=S)Nc2cccc(Cl)c2Cl)c1 | -16% | -23% | -12 | 3% | -16% | 0
CC(Nc1nc(-c2cccnc2)nc2ccccc12)c1ccc(F)cc1 (centres undefined) | 26µM* | 18µM* | 3 | 9% | ? | -68*
Cc1c(C(=O)Oc2cccc3cccnc23)cccc1[N+](=O)[O-] | ? | ? | 39 | 3% | -10% | -66*
Cc1ccccc1C(=O)NCC(=O)Nc1ccc(C)c(S(=O)(=O)N2CCCCCC2)c1 | ? | ? | 6 | 5% | ? | -4
CCc1nnc(NC(=O)CCC(=O)N2CCN(CCOc3ccc(C)cc3)CC2)s1 | -25% | ? | 2 | 4% | 23µM* | 28
O=C(CCS(=O)(=O)c1ccc(Br)cc1)N1CCN(Cc2ccccc2)CC1 | -30% | ? | -21 | 9% | -4% | 10
CC(C)C[C@@H]1NC(=O)[C@H](CCCN)NC(=O)[C@H](C(C)C)NC(=O)[C@@H]2CCCN2C(=O)[C@@H](Cc2ccccc2)NC(=O)[C@H](CC(C)C)NC(=O)[C@H](CCCN)NC(=O)[C@H](C(C)C)NC(=O)[C@@H]2CCCN2C(=O)[C@@H](Cc2ccccc2)NC1=O | 0.41µM* | 0.15µM* | / | / | / | /
O=C(Cc1ccccc1F)Nc1cccc(S(=O)(=O)N2CCCCC2)c1 | ? | 21µM* | / | / | / | 18
O=Cc1ccc(OCc2ccc3ccccc3c2)cc1 | -28% | -25% | -2 | / | ? | 1
CN1CCC(=C(c2ccccc2)c2ccc(Br)cc2)CC1 | ? | 16µM* | 0 | / | / | -27
COc1nc(OC)nc(Oc2ccc(Cl)cc2[N+](=O)[O-])n1 | 1% | -1% | -2 | 3% | 6% | -3
CCCn1c2ccccc2c2cnn(CC(=O)NCCN(CC)CC)c(=O)c21 | -20% | ? | 53 | 6% | 11% | -91*
COC(=O)[C@H](CCSC)NC(=O)Cn1cnc2c(SC)nc(N)nc21 | ? | -12% | -3 | 1% | 4% | 37
CCn1cc(C(=O)NCc2ccccc2Cl)c(=O)c2cc(S(=O)(=O)N3CCCCCC3)ccc21 | ? | 21µM* | / | 2% | / | /
c1coc(-c2nc3nc4ccccc4nc3n2CC2CCCO2)c1 (centres undefined) | -13% | ? | 13 | -1% | ? | 5
COCCn1c(SCC(=O)NC2CCCC2)nc2c(c1=O)SCC2 | -3% | -7% | -1 | 5% | -10% | 12
COc1ccc(C(=O)NCC2Cc3cccc(-c4cncnc4)c3O2)c(OC)c1OC (centres undefined) | -10%[9.04 µM] | ? | / | / | / | /
Cc1ccc(C)c(CN2C[C@H](Sc3ccccn3)C[C@H]2C(=O)Nc2ccc3sc(C)nc3c2)c1 | 0%[9.04 µM] | -10% | / | / | / | /
COc1cc(O)c(C(CCN2CCCC2)c2ccc3c(c2)OCO3)c(OC)c1 (centres undefined) | 23µM* | 23µM* | 0 | 17% | ? | ?
Cc1oc(-c2ccccc2NC(=O)C2CCC2)nc1CNC(=O)c1ccc(C#CC(C)(C)O)cc1 | -7%[9.04 µM] | -9% | / | / | / | /
CCn1c(=O)cc(SCC(=O)NCc2ccc(OC)cc2OC)c2ccccc21 | -27% | -29% | / | 1% | / | /
SMILES | DT40 TDP1 CPT | DT40 TDP1 no CPT | Giardia kill | TDP1 block | ELG1 repair inh | IL1B secr inh
CCN(CC)c1ccc(/C=N/NC(=O)c2c(-c3ccccc3)noc2C)cc1 | -25% | ? | -8 | 5% | ? | 29
O=C(c1ccc2c3c(cccc13)CC2)C1CCCN(Cc2ccncc2)C1 (centres undefined) | 13µM* | 9.2µM* | 1 | 1% | ? | ?
O=C(Nc1cccc2cccnc12)c1cccc([N+](=O)[O-])c1 | 12% | 7% | -21 | 7% | ? | -8
O=C(Nc1ccccc1)c1ccccc1CCc1ccccc1 | ? | -27% | -2 | 6% | -14% | -1
CS(=O)(=O)N(CC(=O)N/N=C/c1cccc2c1OCCO2)c1ccccc1Br | -10% | -4% | -8 | 4% | -4% | 2
O=C(Nc1cccc(S(=O)(=O)C(F)F)c1)c1ccc(S(=O)(=O)N2CCCCC2)cc1 | ? | ? | 19 | -11% | 13µM* | -62*
Cc1ccc(N(C(=O)Cn2nnc(-c3cccs3)n2)C(C(=O)NC2CCCC2)c2ccncc2)cc1 (centres undefined) | 23µM* | 21µM* | -8 | 8% | 10% | 19
CSc1ncc(C(=O)NCc2ccc(C)cc2)c(C)n1 | ? | ? | / | 4% | / | /
CN(C(=O)COC(=O)c1ccccc1OCC(=O)Nc1ccc(Br)cc1)c1ccccc1 | ? | 11µM* | / | / | / | /
COC(=O)c1ccc(NCc2c(O)ccc(O)c2Br)cc1Cl | 2.6µM* | 4.6µM* | 14 | / | / | -119*
CCN(CC)c1nn2c(=O)c(C(=O)NCc3ccccc3Br)cnc2s1 | 23µM* | ? | / | 7% | / | /
CCCNS(=O)(=O)c1cc2c(cc1Br)CCN2C(=O)CC | -15% | -8% | -16 | / | / | 12
Cc1ccc(C)c(S(=O)(=O)N2CCCC2CNC(=O)C(=O)NC2CCCCCC2)c1 (centres undefined) | ? | 23µM* | 5 | 1% | -16% | -23
CCOC(=O)/C(C#N)=C/c1cc2cc(C)c(C)cc2nc1Cl | ? | ? | 0 | 1% | ? | -24
CCN(CC)S(=O)(=O)c1cc(NC(=O)CSc2nc3c(cc2C#N)C(=O)CC(C)(C)C3)ccc1C | ? | 18µM* | -4 | 6% | 21µM* | -57*
COC(=O)c1cc2oc(C)cc2n1Cc1ccccc1Cl | ? | ? | / | 7% | / | /
O=C(NC(=S)Nc1ccccc1Br)C1CCCC1 | -21% | ? | 5 | 2% | ? | 3
